The values that follow come from ChEMBL document CHEMBL4513216, “Probing the Open Global Health Chemical Diversity Library for Multistage-Active Starting Points for Next-Generation Antimalarials” (ACS Infect Dis, 2020).

Each structure is given as a SMILES string. The whole screen tested about 65,000 compounds, of which about 2,100 (3.2%) showed an effect of 50% or more. The median lay at about -52%. The full list was thinned out, with strong results kept by preference.

This experiment deals with Plasmodium falciparum. In words: Screen against P. falciparum Asexual Blood Stage (ABS), at 5uM. It is filed as functional, Dd2. Conditions: tested at 5 uM.
As to `Cc1nc(CNCC2CN(C)CCO2)cs1` (stereo not drawn), the INHIBITION was -102%.

`COc1cc(-c2cccc3c2OC(CN)C3)ccc1O` (stereo not drawn): the INHIBITION is on record as 38%.

Consider `Cc1ccc(CN(CCN(C)C)Cc2ncc[nH]2)s1`, for which the INHIBITION is -73.3%.

As for `COc1cccc(-c2cc(NCC(=O)O)nc3[nH]ccc23)n1`, the INHIBITION was -47%.

For `Cc1nc(N2CCOCC2)nc2c1CCN(C(=O)N1CCCC1)CC2`, the INHIBITION was -112%.

On to `Cc1cccc(OCC(O)CN2CCN(c3nccs3)CC2)c1` (stereo not drawn), for which the INHIBITION was -7.68%.

As to `COc1cc(CN2CCCC2c2cccc(F)c2)cc(OC)c1OC` (stereo not drawn), the INHIBITION is reported as 28.2%.

Take `O=C(NC1CCC1)[C@@H]1CCO[C@@H]2CCN(CCc3ccccc3)C[C@H]21`: the INHIBITION is recorded as 36.5%.

Take `CC(C)NCc1cccnc1N1CCN(c2ccccn2)CC1`: the INHIBITION is reported as 3.69%.

As to `CN(C)CC1CSCCCN1C(=O)c1ccc(-c2ccccc2)cc1` (stereo not drawn), the INHIBITION was 6.37%.

As for `C[C@@H]1CN(CCOc2ccc(Cl)cc2)CC[C@@]1(O)C1CCOCC1`, the INHIBITION was -28.8%.

For `COC1CCN(c2ccc(NC(=O)C3CC3)cc2C(F)(F)F)CC1`, the INHIBITION was 7.84%.

As to `COc1ccc(C(C)N(C)Cc2nc3c(cnn3C)c(=O)[nH]2)cc1` (stereo not drawn), the INHIBITION stood at 57.6%.

On to `COc1cc(C(=O)N2CCCC(n3ccnc3)C2)cc2c1OCCO2` (stereo not drawn), for which the INHIBITION was -16.1%.

For `Cc1cc(CN(C)Cc2csc(-c3cccs3)n2)n[nH]1`, the INHIBITION was determined as -130%.

Take `Cc1cc(C(=O)N2CCN(C)CC2)nn1CC(=O)NCc1cccs1`: the INHIBITION was -139%.

`Oc1cccc(-c2cc(C3CCN(Cc4cncnc4)C3)ccn2)c1` (stereo not drawn): the INHIBITION was -15.3%.

With `FC(F)(F)c1cccc(OC2CCN(Cc3ncc[nH]3)CC2)c1`, the INHIBITION stood at -23%.

Consider `O=C(Cc1c[nH]c2ccccc12)N1CCC(Nc2cccnn2)CC1`, for which the INHIBITION is listed as -48%.

On to `COCCCNc1ncc(-c2cccc(F)c2)c(-c2nccn2C)n1`, for which the INHIBITION was -138%.

On to `O=C1NC(c2ccccc2)=N[C@@]12CC[C@@H]1CN(Cc3ccncc3)C[C@@H]12`, for which the INHIBITION is recorded as 15.3%.

In the case of `Cc1cccc(CN2CCCCC2c2n[nH]cc2-c2cc(C)no2)c1` (stereo not drawn), the INHIBITION is recorded as 52%.

With `COCCCC1CCCCN1S(=O)(=O)c1cccc(C#N)c1` (stereo not drawn), the INHIBITION is listed as -16.1%.

Turning to `Cc1nc(CN2CCCC(CCc3ccccc3F)C2)c[nH]1` (stereo not drawn), the INHIBITION is recorded as 36.5%.

`CN1Cc2nc[nH]c2C[C@H]1C(=O)NC1CCCCC1`: the INHIBITION is reported as 53%.

Regarding `COc1c(CNC2CCc3ccccc32)c(C(C)C)nn1C` (stereo not drawn), the INHIBITION is given as 62.5%.

Take `CN(C)[C@@H]1CCN(S(=O)(=O)c2cn(C)cn2)[C@H]1Cc1cccnc1`: the INHIBITION is given as -57.5%.

In the case of `CN(Cc1ccco1)[C@@H]1CN(Cc2ccoc2)C[C@@H]2CCCO[C@@H]21`, the INHIBITION came to 60.3%.

On to `CCc1cc(NCCc2cccnc2)n2nc(C)c(C)c2n1`, for which the INHIBITION is recorded as -108.7%.

Consider `Cc1ccc(OC2(C(=O)N(C)Cc3ccoc3)CCNCC2)cc1`, for which the INHIBITION is on record as 63.5%.

Consider `OC1CCN(c2ccnc(NCCc3ccccc3Cl)n2)CC1`, for which the INHIBITION was determined as -50.8%.

`CC(C)c1nc(C2CCCN2Cc2ccncc2Cl)no1` (stereo not drawn): the INHIBITION came to -53.3%.

As to `c1ccc(N2CCC(NCc3cccc4cn[nH]c34)C2)cc1` (stereo not drawn), the INHIBITION was found to be -37.2%.

With `CC(C)[C@@H]1CN(S(=O)(=O)Cc2ccccc2)C[C@H]1C(=O)O`, the INHIBITION is reported as -80.4%.

For `O=C(c1cscn1)N1CCCC2(CCN2Cc2cccc(F)c2)C1` (stereo not drawn), the INHIBITION is 26.8%.

As to `Cc1[nH]ncc1C(=O)N1CCCN(Cc2nccn2C(C)C)CC1`, the INHIBITION is on record as 11.1%.

Turning to `COCCN(Cc1sccc1C)C(=O)C1CCCN(C(N)=O)C1` (stereo not drawn), the INHIBITION was -75.6%.

Consider `COCCN(CC1CCCN(C2Cc3ccccc3C2)C1)C(=O)COC` (stereo not drawn), for which the INHIBITION was found to be 39.5%.

In the case of `Cc1ccc(CN2C[C@@H](C(=O)Nc3cccnc3)C[C@H]3OCC[C@H]32)o1`, the INHIBITION was found to be -35.4%.

Turning to `Cc1nn(C)cc1-c1ccnc(N(C)Cc2noc(C(C)C)n2)n1`, the INHIBITION was -32.2%.

Regarding `Fc1cccc(C(NCc2ncc[nH]2)c2ccccc2)c1` (stereo not drawn), the INHIBITION amounted to 69.1%.

Take `COCCOc1ccc(C(=O)N[C@@H]2CNCCC[C@H]2O)cc1`: the INHIBITION is -9.34%.

On to `CC(C)c1ccc(-n2nnc(C(=O)O)c2-c2ccccn2)cc1`, for which the INHIBITION was -101%.

Regarding `O=C(NC1CC1)C1CCc2nnc(C3CC3)n21` (stereo not drawn), the INHIBITION is recorded as -100%.

With `Cc1nc(NCc2cccnc2)cc(C2COCCN2)n1` (stereo not drawn), the INHIBITION is -124%.

Turning to `COc1cc(NCc2ncc[nH]2)ccc1Br`, the INHIBITION was found to be -173%.

Take `COc1ccc(C2Nc3cc(Cl)ccc3C3=NCCN32)cc1OC` (stereo not drawn): the INHIBITION was determined as 72.2%.

For `Cc1nn(C)cc1S(=O)(=O)NCC(c1ccccc1)N1CCCCCC1` (stereo not drawn), the INHIBITION worked out at 12.9%.

As for `Cn1ncc2c(NC3CCC(N)CC3)nc(C(C)(C)C)nc21` (stereo not drawn), the INHIBITION stood at 65.3%.

Turning to `CCCC(C)NCc1cccnc1N1CCN(c2ccccn2)CC1` (stereo not drawn), the INHIBITION is recorded as 51.4%.

In the case of `COC1CCN(CCNc2ncc(Br)cc2C)CC1`, the INHIBITION was found to be 60.6%.

Take `CCCn1nccc1-c1cc(C2CCN(S(C)(=O)=O)CC2)ccn1`: the INHIBITION turned out to be -114%.

In the case of `CC(C)(C)c1cc(C(=O)NCCN2CCCS2(=O)=O)[nH]n1`, the INHIBITION is reported as 34.4%.
